Measured values taken from ChEMBL document CHEMBL4513216, “Probing the Open Global Health Chemical Diversity Library for Multistage-Active Starting Points for Next-Generation Antimalarials” (ACS Infect Dis, 2020).
The whole screen tested about 69,000 compounds, of which about 8,600 (12%) showed an effect of 50% or more. The full list was thinned out, with strong results kept by preference.

Tested on: Plasmodium berghei
Test: Screen against P. berghei liver stage (PbLuc), transformed with Luciferase, at 10uM
Type: functional, HepG2
Settings: tested at 10 uM

Row | Compound | INHIBITION [%]
1 | N#Cc1ccc(N2CCCN(CCCn3cncn3)CC2)cc1 | 9.87
2 | CS(=O)(=O)N1CCC2(CCN(C(=O)c3cccnc3)CC2)C1 | 58.8
3 | Cc1ccc(C)c(C(=O)N2CCOC(CCN(C)C)C2)c1 (configuration not stated) | 37.6
4 | O=C(Cn1c(=O)n(Cc2ccco2)c2ncccc21)NC1CCCCC1 | 53.5
5 | CC(C)c1nccn1C(C)C(=O)N1CCN(c2cnccn2)CC1 (configuration not stated) | -6.28
6 | CC/C=C(/C)C(=O)N1CCN(C2=NCC(C)S2)CC1 (configuration not stated) | 30.3
7 | NC(=O)c1cccc(CCNCc2cccs2)c1 | 27.7
8 | Cc1cc(C)nc(Nc2cccc(C3CCCN(C)C3)n2)n1 (configuration not stated) | 28.4
9 | Cc1csc(CN2CC[C@H]3C[C@@H](c4noc(C)n4)O[C@@H]3C2)n1 | 29
10 | CN1CC2(CCN(C(=O)C3CCC3)CC2)COc2ccccc2S1(=O)=O | 20.4
11 | C[C@H]1CN(c2ccccn2)C[C@@]12CCN(c1cccnc1)C2=O | 8.66
12 | COC(=O)C1CN(Cc2nc(C(C)(C)C)cs2)C[C@@H](C)O1 (some centres not stated) | 21.7
13 | O=C(NCCn1nc(C2CCNC2)c2cccnc21)C1CCC1 (configuration not stated) | 13.5
14 | CC(=O)N1C[C@@H]2CN(S(=O)(=O)C3CC3)CCO[C@@H]2C1 | 6.79
15 | CSc1ccc(NC(=O)NCC2CCCO2)cc1F (configuration not stated) | -81.9
16 | CN1CCC(Nc2ccc(F)cc2OCC(F)(F)F)C1=O (configuration not stated) | -0.378
17 | CN(C)CCO[C@H]1C[C@@H](O)C12CCN(c1nccc3ccccc13)CC2 | -3.58
18 | NC(=O)NCC(=O)N1CCC2(CC1)c1ccccc1CC2O (configuration not stated) | 28.3
19 | Cc1cc(N2CCOC(C)(C(=O)N(C)C)C2)ncn1 (configuration not stated) | 37.8

Row | Compound | INHIBITION [%]
20 | O=C1CSC(c2ccccc2)c2c(n(C3CCOCC3)[nH]c2=O)N1 (configuration not stated) | 32.2
21 | CC(C)C(=O)NCC(=O)NCC1CCN(c2cnn(C)c(=O)c2)CC1 | 26.1
22 | Cc1cc(-c2cnc(C3CC3)nc2CN(C)C(=O)c2ccccn2)on1 | -25
23 | CN(Cc1ccncc1)c1cncc(Br)c1 | 33.4
24 | Cc1ncsc1C(=O)N1CCCC(CO)(CC2CC2)C1 (configuration not stated) | 29.4
25 | O=C(c1cocn1)N1C[C@@H]2CN(Cc3ccco3)CCO[C@@H]2C1 | 63
26 | CN(C)C(=O)C1CN(Cc2ccsc2)CCN(S(C)(=O)=O)C1 (configuration not stated) | 20.8
27 | Cn1cccc1C(=O)NCc1cnc2n1CCN(CC1CCOCC1)C2 | 20.4
28 | CCc1nc(CNc2nc3c(s2)c(C)nn3C)cs1 | 63.1
29 | Cn1ncc(C(=O)O)c1C(=O)Nc1nc2ccc(Br)cc2s1 | 6.27
30 | CNc1ncccc1CN1CCC1c1cc(N)nc(C)n1 (configuration not stated) | 10.9
31 | CSCCC(NC(=O)c1ccc2ccccc2n1)C(=O)N(C)C (configuration not stated) | 60.8
32 | Cc1ncnc2c1CCN(C(=O)CN(C)C)CC2 | 46.7
33 | Cc1ccc(C(=O)NC2CCN(Cc3nc(CC(C)C)no3)CC2)s1 | 18.6
34 | CCC1(CC)Cc2ccccc2-c2nc(NCCO)[nH]c(=O)c21 | 64
35 | CCCOCC(=O)NS(=O)(=O)c1ccc2c(c1)OCCCO2 | 51.6
36 | CCN1C[C@H]2C3(CCN(S(C)(=O)=O)CC3)CC[C@@]2(C(=O)N(C)C)C1 | 44.8
37 | N#Cc1cccc(OCCN2CCn3c(nnc3C3CC3)C2)c1 | -1.14
38 | CCS(=O)(=O)N1CCc2c(cccc2NCc2ncc[nH]2)C1 | 27.6

Row | Compound | INHIBITION [%]
39 | O[C@@H]1CN(Cc2cccnc2)C[C@H]1Oc1ccccc1 | 26.8
40 | COCc1ccccc1C(=O)N1CCCC(c2cc(C)[nH]n2)C1 (configuration not stated) | 40.9
41 | O=C(c1cocn1)N1CCC2(CC1)CC(Oc1ccccn1)CO2 (configuration not stated) | -0.804
42 | CCOc1cc(C)nc(N2CCN(C(=O)C(C)NC(C)=O)CC2)n1 (configuration not stated) | 60.5
43 | CC(C)n1nc(CN2CCCCC2)c2c1CN(C(=O)c1ccno1)C2 | 26.5
44 | Cc1cc(NC(=O)C(C)N2CCN(c3ccc(C#N)cc3F)CC2)no1 (configuration not stated) | 55
45 | O=C(NCCc1ccccc1)C1CCCN(c2ccc3nncn3n2)C1 (configuration not stated) | -23.5
46 | OCCO[C@H]1C[C@@H](O)C12CCN(Cc1nc(C(F)(F)F)no1)CC2 | -17.8
47 | Cc1nc(CN2CCCC(NCc3cnc(C(C)(C)C)s3)C2)no1 (configuration not stated) | -19.6
48 | CCOC(=O)CCn1cnc2onc(-c3ccc(OC)cc3)c2c1=O | 71.4
49 | C[C@@H]1CN(C(=O)Cc2ccsc2)C[C@]12CCN(CCN(C)C)C2=O | 26
50 | CC(=O)N1CCO[C@@H]2CN(S(=O)(=O)C3CC3)C[C@@H]2C1 | 50.3
51 | CC(=O)N(C)Cc1ncn2c1CN(C(=O)C1CCCO1)CCC2 (configuration not stated) | -0.453
52 | O[C@H]1[C@H](n2cc(-c3cccnc3)nn2)c2ccccc2C12CCNCC2 | 31.2
53 | CN1CCN(Cc2n[nH]c(=O)n2CC2CCCCC2)CC1 | 70.3
54 | Cc1cc(F)ccc1S(=O)(=O)NCc1[nH]ncc1Br | -3.14
55 | COc1cccc(C(CO)NC(=O)NC(C)C)c1 (configuration not stated) | 91.1
56 | COCCCN1CCN(CCOC)C(C)C1 (configuration not stated) | -23.8
57 | CCn1ccc(NC(=O)CCc2c(C)nn(C)c2C)n1 | 38.7
